Changes are numbered by the printed parent chain; changes in the protein carry UniProt numbers. The full ranking holds about 16,000 sequences; the median of “ka relative to ugcaugu” is about 0.096, and the highest 2% start at about 0.35. Shown is part of a subset that was picked to be rich in the highest values.
T1: RBFOX1 RRM RbFoxmut (Fox-RRM*) (Homo sapiens, UniProt Q9NWB1 109-208, R118D;E147R;N151S;E152T)
T1 sequence: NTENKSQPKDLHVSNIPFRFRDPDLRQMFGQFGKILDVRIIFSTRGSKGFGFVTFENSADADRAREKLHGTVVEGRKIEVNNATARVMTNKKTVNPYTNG

B1: CAUACAC (DNA:RNA)
RNA: GGGAGACCGGAAUUCAGAUUGUCCCAUACACUUAAAUCCCGUCGUAGCCACCA
DNA 1: CAATCTGAATTCCGGTCTCCC
DNA 2: TGGTGGCTACGACGGGATT
B2: GUCUAGC (DNA:RNA)
RNA: B1 RNA with C25G, A26U, U27C, A28U, C29A, A30G
DNA 1: CAATCTGAATTCCGGTCTCCC
DNA 2: TGGTGGCTACGACGGGATT
B3: UUCCCGC (DNA:RNA)
RNA: B1 RNA with C25U, A26U, U27C, A28C, A30G
DNA 1: CAATCTGAATTCCGGTCTCCC
DNA 2: TGGTGGCTACGACGGGATT
B4: CCCGCGA (DNA:RNA)
RNA: B1 RNA with A26C, U27C, A28G, A30G, C31A
DNA 1: CAATCTGAATTCCGGTCTCCC
DNA 2: TGGTGGCTACGACGGGATT
B5: CAUUCUU (DNA:RNA)
RNA: B1 RNA with A28U, A30U, C31U
DNA 1: CAATCTGAATTCCGGTCTCCC
DNA 2: TGGTGGCTACGACGGGATT
B6: AAAGCCC (DNA:RNA)
RNA: B1 RNA with C25A, U27A, A28G, A30C
DNA 1: CAATCTGAATTCCGGTCTCCC
DNA 2: TGGTGGCTACGACGGGATT
B7: ACGCGUC (DNA:RNA)
RNA: B1 RNA with C25A, A26C, U27G, A28C, C29G, A30U
DNA 1: CAATCTGAATTCCGGTCTCCC
DNA 2: TGGTGGCTACGACGGGATT
B8: ACGCAGA (DNA:RNA)
RNA: GGGAGACCGGAAUUCAGAUUGUCCACGCAGAUUAAAUCCCGUCGUAGCCACCA
DNA 1: CAATCTGAATTCCGGTCTCCC
DNA 2: TGGTGGCTACGACGGGATT
B9: ACGCGCA (DNA:RNA)
RNA: B8 RNA with A29G, G30C
DNA 1: CAATCTGAATTCCGGTCTCCC
DNA 2: TGGTGGCTACGACGGGATT
B10: ACGCAUC (DNA:RNA)
RNA: B8 RNA with G30U, A31C
DNA 1: CAATCTGAATTCCGGTCTCCC
DNA 2: TGGTGGCTACGACGGGATT
B11: ACGCAUG (DNA:RNA)
RNA: B8 RNA with G30U, A31G
DNA 1: CAATCTGAATTCCGGTCTCCC
DNA 2: TGGTGGCTACGACGGGATT
B12: ACGCAUA (DNA:RNA)
RNA: B8 RNA with G30U
DNA 1: CAATCTGAATTCCGGTCTCCC
DNA 2: TGGTGGCTACGACGGGATT
B13: UCAUUGC (DNA:RNA)
RNA: B8 RNA with A25U, G27A, C28U, A29U, A31C
DNA 1: CAATCTGAATTCCGGTCTCCC
DNA 2: TGGTGGCTACGACGGGATT
B14: GAUAGUG (DNA:RNA)
RNA: B1 RNA with C25G, C29G, A30U, C31G
DNA 1: CAATCTGAATTCCGGTCTCCC
DNA 2: TGGTGGCTACGACGGGATT
B15: CGAUAGA (DNA:RNA)
RNA: B8 RNA with A25C, C26G, G27A, C28U
DNA 1: CAATCTGAATTCCGGTCTCCC
DNA 2: TGGTGGCTACGACGGGATT
B16: UGGUAUG (DNA:RNA)
RNA: B8 RNA with A25U, C26G, C28U, G30U, A31G
DNA 1: CAATCTGAATTCCGGTCTCCC
DNA 2: TGGTGGCTACGACGGGATT
B17: UGGUAUC (DNA:RNA)
RNA: B8 RNA with A25U, C26G, C28U, G30U, A31C
DNA 1: CAATCTGAATTCCGGTCTCCC
DNA 2: TGGTGGCTACGACGGGATT
B18: UGGUAGA (DNA:RNA)
RNA: B8 RNA with A25U, C26G, C28U
DNA 1: CAATCTGAATTCCGGTCTCCC
DNA 2: TGGTGGCTACGACGGGATT
B19: UGGUAUA (DNA:RNA)
RNA: B8 RNA with A25U, C26G, C28U, G30U
DNA 1: CAATCTGAATTCCGGTCTCCC
DNA 2: TGGTGGCTACGACGGGATT
B20: UGGUAAA (DNA:RNA)
RNA: B8 RNA with A25U, C26G, C28U, G30A
DNA 1: CAATCTGAATTCCGGTCTCCC
DNA 2: TGGTGGCTACGACGGGATT
B21: UGGUAGC (DNA:RNA)
RNA: B8 RNA with A25U, C26G, C28U, A31C
DNA 1: CAATCTGAATTCCGGTCTCCC
DNA 2: TGGTGGCTACGACGGGATT
B22: ACUUGAG (DNA:RNA)
RNA: B8 RNA with G27U, C28U, A29G, G30A, A31G
DNA 1: CAATCTGAATTCCGGTCTCCC
DNA 2: TGGTGGCTACGACGGGATT
B23: AGGGUAC (DNA:RNA)
RNA: B8 RNA with C26G, C28G, A29U, G30A, A31C
DNA 1: CAATCTGAATTCCGGTCTCCC
DNA 2: TGGTGGCTACGACGGGATT
B24: UUAACCU (DNA:RNA)
RNA: B1 RNA with C25U, A26U, U27A, A30C, C31U
DNA 1: CAATCTGAATTCCGGTCTCCC
DNA 2: TGGTGGCTACGACGGGATT
B25: UCCAUCA (DNA:RNA)
RNA: B8 RNA with A25U, G27C, C28A, A29U, G30C
DNA 1: CAATCTGAATTCCGGTCTCCC
DNA 2: TGGTGGCTACGACGGGATT
B26: GGCAGCU (DNA:RNA)
RNA: B1 RNA with C25G, A26G, U27C, C29G, A30C, C31U
DNA 1: CAATCTGAATTCCGGTCTCCC
DNA 2: TGGTGGCTACGACGGGATT
B27: GUCGAGC (DNA:RNA)
RNA: B8 RNA with A25G, C26U, G27C, C28G, A31C
DNA 1: CAATCTGAATTCCGGTCTCCC
DNA 2: TGGTGGCTACGACGGGATT
B28: GGCAUGG (DNA:RNA)
RNA: B8 RNA with A25G, C26G, G27C, C28A, A29U, A31G
DNA 1: CAATCTGAATTCCGGTCTCCC
DNA 2: TGGTGGCTACGACGGGATT
B29: GCAAUGG (DNA:RNA)
RNA: B8 RNA with A25G, G27A, C28A, A29U, A31G
DNA 1: CAATCTGAATTCCGGTCTCCC
DNA 2: TGGTGGCTACGACGGGATT
B30: GCAUAGC (DNA:RNA)
RNA: B8 RNA with A25G, G27A, C28U, A31C
DNA 1: CAATCTGAATTCCGGTCTCCC
DNA 2: TGGTGGCTACGACGGGATT
B31: GCAUUGG (DNA:RNA)
RNA: B8 RNA with A25G, G27A, C28U, A29U, A31G
DNA 1: CAATCTGAATTCCGGTCTCCC
DNA 2: TGGTGGCTACGACGGGATT
B32: GUCAUGG (DNA:RNA)
RNA: B8 RNA with A25G, C26U, G27C, C28A, A29U, A31G
DNA 1: CAATCTGAATTCCGGTCTCCC
DNA 2: TGGTGGCTACGACGGGATT
B33: GCAUGGC (DNA:RNA)
RNA: B8 RNA with A25G, G27A, C28U, A29G, A31C
DNA 1: CAATCTGAATTCCGGTCTCCC
DNA 2: TGGTGGCTACGACGGGATT
B34: GCAUGGA (DNA:RNA)
RNA: B8 RNA with A25G, G27A, C28U, A29G
DNA 1: CAATCTGAATTCCGGTCTCCC
DNA 2: TGGTGGCTACGACGGGATT
B35: GCAUGGU (DNA:RNA)
RNA: B8 RNA with A25G, G27A, C28U, A29G, A31U
DNA 1: CAATCTGAATTCCGGTCTCCC
DNA 2: TGGTGGCTACGACGGGATT
B36: CGCAUGG (DNA:RNA)
RNA: B1 RNA with A26G, U27C, C29U, A30G, C31G
DNA 1: CAATCTGAATTCCGGTCTCCC
DNA 2: TGGTGGCTACGACGGGATT
B37: GCAUGGG (DNA:RNA)
RNA: B8 RNA with A25G, G27A, C28U, A29G, A31G
DNA 1: CAATCTGAATTCCGGTCTCCC
DNA 2: TGGTGGCTACGACGGGATT
B38: CCAUGGU (DNA:RNA)
RNA: B8 RNA with A25C, G27A, C28U, A29G, A31U
DNA 1: CAATCTGAATTCCGGTCTCCC
DNA 2: TGGTGGCTACGACGGGATT
B39: GCCAUGG (DNA:RNA)
RNA: B8 RNA with A25G, G27C, C28A, A29U, A31G
DNA 1: CAATCTGAATTCCGGTCTCCC
DNA 2: TGGTGGCTACGACGGGATT

Each binder was assayed against T1, RBFOX1 RRM RbFoxmut (Fox-RRM*) (assay: EMSA; HiTS-Eq, 1 nM pool, 10 min; buffer printed only for the single-RNA assays: 10 mM Tris pH 7.5, 150 mM NaCl, 3.4 mM EDTA, 0.001% NP-40, 30 C). Details: tags: His6 N-terminal (pET28a); label: 5' 32P.
Outline: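 A pool of RNA with 7 randomized nucleotides, 5′-radiolabelled and with DNA-annealed flanks, was equilibrated at 1 nM for 10 min in 50 µL with purified RbFox RRM, wild type or mutant, across increasing protein concentrations. Free RNA was separated by 8% native PAGE, excised, reverse-transcribed, barcoded by PCR and sequenced. Relative association constants were obtained from read-count changes of each RNA species versus the control reaction and normalised to the cognate motif.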

| Binder | binding signal |
| --- | --- |
| B1 | 0.0927 KA relative to UGCAUGU |
| B2 | 0.0934 KA relative to UGCAUGU |
| B3 | 0.0732 KA relative to UGCAUGU |
| B4 | 0.0823 KA relative to UGCAUGU |
| B5 | 0.101 KA relative to UGCAUGU |
| B6 | 0.066 KA relative to UGCAUGU |
| B7 | 0.0969 KA relative to UGCAUGU |
| B8 | 0.106 KA relative to UGCAUGU |
| B9 | 0.15 KA relative to UGCAUGU |
| B10 | 0.355 KA relative to UGCAUGU |
| B11 | 0.844 KA relative to UGCAUGU |
| B12 | 0.152 KA relative to UGCAUGU |
| B13 | 0.12 KA relative to UGCAUGU |
| B14 | 0.126 KA relative to UGCAUGU |
| B15 | 0.101 KA relative to UGCAUGU |
| B16 | 1.27 KA relative to UGCAUGU |
| B17 | 0.356 KA relative to UGCAUGU |
| B18 | 0.128 KA relative to UGCAUGU |
| B19 | 0.157 KA relative to UGCAUGU |
| B20 | 0.0843 KA relative to UGCAUGU |

| Binder | binding signal |
| --- | --- |
| B21 | 0.102 KA relative to UGCAUGU |
| B22 | 0.13 KA relative to UGCAUGU |
| B23 | 0.106 KA relative to UGCAUGU |
| B24 | 0.0822 KA relative to UGCAUGU |
| B25 | 0.0673 KA relative to UGCAUGU |
| B26 | 0.0642 KA relative to UGCAUGU |
| B27 | 0.0952 KA relative to UGCAUGU |
| B28 | 0.524 KA relative to UGCAUGU |
| B29 | 0.0714 KA relative to UGCAUGU |
| B30 | 0.126 KA relative to UGCAUGU |
| B31 | 0.179 KA relative to UGCAUGU |
| B32 | 0.154 KA relative to UGCAUGU |
| B33 | 0.497 KA relative to UGCAUGU |
| B34 | 0.23 KA relative to UGCAUGU |
| B35 | 0.753 KA relative to UGCAUGU |
| B36 | 0.804 KA relative to UGCAUGU |
| B37 | 0.322 KA relative to UGCAUGU |
| B38 | 0.125 KA relative to UGCAUGU |
| B39 | 0.12 KA relative to UGCAUGU |

Reference: paper PMC9911399, “Two distinct binding modes provide the RNA-binding protein RbFox with extraordinary sequence specificity”
